Measured values reported in PubChem BioAssay (Tox21).
“And” between values parts separate entries of the source, which are not always exact repeats. Equal entries are not always repeated. Results filed as inconclusive are left out. A structure can be active in one record and inactive in another. The source made the active and inactive calls. Unless noted, calls come from the whole dose curve.

What was measured:
[1] = Nuclear factor erythroid 2-related factor 2/antioxidant responsive element (Nrf2/ARE) small molecule agonists: qHTS cell viability counter screen in human keratinocytes (AID 1919968; active = well fitted curve in the direction sought with a large enough effect in the repeat runs; an effect the other way counts as inactive or inconclusive; note: nearly all actives have a fitted effect of over 55% in size; note: potency is the fitted concentration of half-maximal effect)
In short: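 Measured as CellTiter-Fluor fluorescence, this readout tracks cytotoxicity in the same wells as the ARE-luciferase screen. HaCaT reporter cells (1,500/well) received compounds after a 5 h pre-incubation and were exposed for 23 h.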

[2] = Nuclear factor erythroid 2-related factor 2/antioxidant responsive element (Nrf2/ARE) small molecule agonists: luciferase reporter gene qHTS assay in human keratinocytes (AID 1919969); note: nearly all actives have a fitted effect of over 35% in size; note: potency is the fitted concentration of half-maximal effect
[3] = target: Gonadotropin-releasing hormone receptor (Homo sapiens) (UniProt P30968); test: Human gonadotropin-releasing hormone receptor (GnRHR) small molecule agonists, calcium flux assay in GnRHR-HEK293 cells (AID 1920063); note: nearly all actives have a fitted effect of over 35% in size
Chain of Gonadotropin-releasing hormone receptor (Homo sapiens) (P30968 whole entry, looked up): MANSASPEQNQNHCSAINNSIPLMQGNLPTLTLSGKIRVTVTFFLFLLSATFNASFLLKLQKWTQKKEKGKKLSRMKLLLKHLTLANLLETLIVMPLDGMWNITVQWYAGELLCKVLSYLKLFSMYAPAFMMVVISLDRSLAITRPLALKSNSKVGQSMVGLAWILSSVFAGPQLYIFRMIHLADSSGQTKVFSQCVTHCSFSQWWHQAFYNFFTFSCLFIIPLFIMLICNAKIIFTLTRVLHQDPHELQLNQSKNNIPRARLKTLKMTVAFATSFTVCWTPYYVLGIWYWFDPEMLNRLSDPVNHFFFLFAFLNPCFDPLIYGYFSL
In short: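 Fluorescence kinetics (480 nm excitation, 540 nm emission; 3 min, 1 s steps) report calcium mobilisation in human GnRHR-HEK293 cells in agonist mode. Dye incubation: 1 h, 37 C.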

[4] = target: KiSS-1 receptor (Homo sapiens) (UniProt Q969F8); test: Human kisspeptin (KISS1R) small molecule agonists, calcium flux assay in KISS1R-HEK293 cells (AID 1920064; active = well fitted curve in the direction sought with a large enough effect in the repeat runs; an effect the other way counts as inactive or inconclusive)
Chain of KiSS-1 receptor (Homo sapiens) (Q969F8 whole entry, looked up): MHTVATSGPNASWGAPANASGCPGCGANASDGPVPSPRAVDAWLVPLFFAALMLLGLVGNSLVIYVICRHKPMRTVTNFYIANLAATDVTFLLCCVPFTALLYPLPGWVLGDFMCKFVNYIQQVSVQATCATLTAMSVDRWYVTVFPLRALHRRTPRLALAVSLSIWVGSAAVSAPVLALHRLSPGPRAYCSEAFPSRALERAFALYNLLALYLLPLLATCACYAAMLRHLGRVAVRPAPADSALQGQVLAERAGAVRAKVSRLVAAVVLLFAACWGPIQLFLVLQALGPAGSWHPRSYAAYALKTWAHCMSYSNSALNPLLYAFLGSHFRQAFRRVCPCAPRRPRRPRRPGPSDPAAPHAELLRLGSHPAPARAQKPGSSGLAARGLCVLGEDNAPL
In short: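 Measures KISS1R agonism through calcium-sensitive dye fluorescence in stably transfected HEK293 cells, read for 3 min after pin-tool compound delivery; 15-point titrations in triplicate.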

[5] = p53 small molecule agonists, cell-based qHTS assay with human liver microsomes: qHTS cell viability counter screen (AID 1963579); note: nearly all actives have a fitted effect of over 45% in size; note: potency is the fitted concentration of half-maximal effect
In short: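 p53RE-bla cells (4,000/well) were pre-incubated 5 h at 37 C, then given compounds in DMSO plus human liver microsomes (0.5 mg/mL final) and NADPH (0.5 mg/mL final) for 16 h at 37 C. Viability was read by CellTiter-Glo luminescence.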

[6] = p53 small molecule agonists, cell-based qHTS assay with rat liver microsomes: qHTS cell viability counter screen (AID 1963580); note: nearly all actives have a fitted effect of over 45% in size; note: potency is the fitted concentration of half-maximal effect
In short: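 Viability is assessed in parallel with the p53 reporter read: HCT-116 p53RE-bla cells receive compounds plus rat microsomes and NADPH (0.5 mg/mL final apiece), incubate 16 h at 37 C, and then CellTiter-Glo luminescence is recorded.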

[7] = p53 small molecule agonists, cell-based qHTS assay: qHTS cell viability counter screen (AID 1963581); note: nearly all actives have a fitted effect of over 45% in size; note: potency is the fitted concentration of half-maximal effect
In short: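 In the same plates used for the p53 bla reporter, HCT-116 cells given compounds for 16 h at 37 C received CellTiter-Glo; luminescence was recorded 30 min later at room temperature.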

[8] = target: 5-hydroxytryptamine receptor 2A (Homo sapiens) (UniProt P28223); test: 5-hydroxytryptamine receptor 2A (HTR2A) small molecule agonists, cell-based qHTS assay (AID 1963587); note: nearly all actives have a fitted effect of over 30% in size
Chain of 5-hydroxytryptamine receptor 2A (Homo sapiens) (P28223 whole entry, looked up): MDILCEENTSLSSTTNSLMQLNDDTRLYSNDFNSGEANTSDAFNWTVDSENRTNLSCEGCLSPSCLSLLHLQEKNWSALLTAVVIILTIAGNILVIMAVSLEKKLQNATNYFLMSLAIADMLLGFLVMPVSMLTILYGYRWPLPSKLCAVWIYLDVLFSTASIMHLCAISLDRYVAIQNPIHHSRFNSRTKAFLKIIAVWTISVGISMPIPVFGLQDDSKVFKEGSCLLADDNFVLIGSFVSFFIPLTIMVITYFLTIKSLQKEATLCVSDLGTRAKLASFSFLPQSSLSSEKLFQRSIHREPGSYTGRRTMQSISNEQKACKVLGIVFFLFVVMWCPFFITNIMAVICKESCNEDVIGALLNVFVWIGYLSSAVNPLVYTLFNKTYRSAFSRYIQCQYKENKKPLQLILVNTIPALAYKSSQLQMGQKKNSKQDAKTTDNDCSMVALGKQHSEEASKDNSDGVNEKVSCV
In short: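 CHO cells stably expressing human HTR2A, plated 18 h, loaded with calcium dye 1 h at 37 C. Agonist mode: compounds added and intracellular calcium fluorescence recorded kinetically for 2 min at 1 sec intervals.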

[9] = target: Muscarinic acetylcholine receptor M1 (Homo sapiens) (UniProt P11229); test: Cholinergic receptor muscarinic 1 (CHRM1) small molecule antagonists, cell-based qHTS assay (AID 1963588); note: nearly all actives have a fitted effect of over 40% in size
Chain of Muscarinic acetylcholine receptor M1 (Homo sapiens) (P11229 whole entry, looked up): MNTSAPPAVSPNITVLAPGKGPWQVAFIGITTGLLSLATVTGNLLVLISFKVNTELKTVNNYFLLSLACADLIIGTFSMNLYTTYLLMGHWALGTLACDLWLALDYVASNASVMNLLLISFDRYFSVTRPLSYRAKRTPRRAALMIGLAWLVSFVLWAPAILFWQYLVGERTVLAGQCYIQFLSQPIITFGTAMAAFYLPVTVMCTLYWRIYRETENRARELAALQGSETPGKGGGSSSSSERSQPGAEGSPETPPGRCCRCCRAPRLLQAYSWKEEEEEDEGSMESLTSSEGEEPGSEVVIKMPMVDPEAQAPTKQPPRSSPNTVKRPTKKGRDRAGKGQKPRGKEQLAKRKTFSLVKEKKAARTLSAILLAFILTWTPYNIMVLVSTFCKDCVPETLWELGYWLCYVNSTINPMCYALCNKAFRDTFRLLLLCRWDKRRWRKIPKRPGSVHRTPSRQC
In short: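 CHRM1-CHO calcium-flux assay, antagonist mode. Cells were seeded 18 h, dye-loaded 1 h at 37 C and given compound for 5 min at RT, then acetylcholine was added at 50nM. FDSS fluorescence was read 3 min; 15 concentrations, three runs.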

[10] = target: Muscarinic acetylcholine receptor M1 (Homo sapiens) (UniProt P11229); test: Cholinergic receptor muscarinic 1 (CHRM1) small molecule agonists, cell-based qHTS assay (AID 1963589); note: nearly all actives have a fitted effect of over 35% in size
In short: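 Each compound was tested at 15 concentrations across three independent runs on dye-loaded CHO cells stably expressing human CHRM1, reading intracellular calcium fluorescence kinetically at 1 sec intervals.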

[11] = cAMP Responsive Elements (CRE) small molecule agonists, cell-based qHTS assay (AID 1963590)
In short: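 Cell line: CRE-bla HEK 293T; medium DMEM/10% dialyzed FBS/0.1 mM NEAA/1 mM pyruvate/25 mM HEPES; 3 h compound exposure; beta-lactamase FRET readout after 2 h substrate loading at RT.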

[12] = cAMP Responsive Elements (CRE) small molecule antagonists, cell-based qHTS assay (AID 1963591; active = well fitted inhibition curve with a large enough effect in the signal ratio in the repeat runs, not every such curve was filed as active; the % refers to the signal ratio)
In short: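 Inhibition of NKH477-driven (0.25 uM final) CRE-beta-lactamase signal in HEK293T cells, 3 h compound exposure at 37 °C, detected by FRET substrate fluorescence.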

[13] = target: Beta-2 adrenergic receptor (Homo sapiens) (UniProt P07550); test: Adrenergic beta2 receptor (ADRB2) small molecule antagonists, cell-based qHTS assay (AID 1963592); note: nearly all actives have a fitted effect of over 50% in size; note: potency is the fitted concentration of half-maximal effect
Chain of Beta-2 adrenergic receptor (Homo sapiens) (P07550 whole entry, looked up): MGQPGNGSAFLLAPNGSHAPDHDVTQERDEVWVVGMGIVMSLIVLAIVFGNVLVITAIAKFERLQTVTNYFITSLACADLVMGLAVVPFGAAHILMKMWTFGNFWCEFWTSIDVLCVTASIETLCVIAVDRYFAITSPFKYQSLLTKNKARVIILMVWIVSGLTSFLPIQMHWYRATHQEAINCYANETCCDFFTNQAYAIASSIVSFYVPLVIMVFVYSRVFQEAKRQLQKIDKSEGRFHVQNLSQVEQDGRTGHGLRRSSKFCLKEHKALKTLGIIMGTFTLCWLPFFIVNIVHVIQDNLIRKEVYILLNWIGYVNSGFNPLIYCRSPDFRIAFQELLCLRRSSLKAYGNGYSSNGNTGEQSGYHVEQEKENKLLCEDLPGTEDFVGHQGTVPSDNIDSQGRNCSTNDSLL
In short: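 Cells (CHO, stable ADRB2 overexpression) incubated 18-20hr at 37C; compounds added from DMSO; agonist mix (1nM isoproterenol, 100uM IBMX, 25uM Ro-20-1724) added; 0.5hr RT; d2-cAMP and anti-cAMP-cryptate added; 1hr RT; 665/615 nm read.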

[14] = target: Beta-2 adrenergic receptor (Homo sapiens) (UniProt P07550); test: Adrenergic beta2 receptor (ADRB2) small molecule agonists, cell-based qHTS assay (AID 1963593);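 note: CHO cells stably overexpressing human ADRB2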
In short: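 CHO cells stably over-expressing ADRB2 were plated overnight at 37C, then dosed with compounds plus a stimulation mix containing 100uM IBMX and 25uM Ro-20-1724 for 0.5hr at room temperature. cAMP was measured by HTRF competition, 1hr.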

[15] = target: D(2) dopamine receptor (Homo sapiens) (UniProt P14416); test: Dopamine D2 receptor (DRD2) small molecule agonists, cell-based qHTS assay (AID 1963594); note: nearly all actives have a fitted effect of over 35% in size
Chain of D(2) dopamine receptor (Homo sapiens) (P14416 whole entry, looked up): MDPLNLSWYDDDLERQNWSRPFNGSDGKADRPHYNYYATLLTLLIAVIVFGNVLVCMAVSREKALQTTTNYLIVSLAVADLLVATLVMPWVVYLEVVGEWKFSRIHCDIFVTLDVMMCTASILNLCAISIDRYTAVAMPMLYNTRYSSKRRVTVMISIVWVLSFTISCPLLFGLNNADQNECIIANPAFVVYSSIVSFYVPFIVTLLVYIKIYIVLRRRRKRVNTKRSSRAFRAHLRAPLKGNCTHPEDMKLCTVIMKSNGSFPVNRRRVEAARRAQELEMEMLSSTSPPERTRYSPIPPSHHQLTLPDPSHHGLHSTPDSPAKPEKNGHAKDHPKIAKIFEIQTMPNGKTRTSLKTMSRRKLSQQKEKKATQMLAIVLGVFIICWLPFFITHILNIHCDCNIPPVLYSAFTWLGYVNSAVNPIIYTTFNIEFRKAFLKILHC
In short: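 HEK293 cells stably expressing human DRD2, pre-treated with PDE inhibitor Ro20-1724 (0.1 mM final) and compound 10 min at room temperature, then stimulated with NKH477 (200nM […]) for 30 min. cAMP read by HTRF (665/620 nm).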

[16] = target: D(2) dopamine receptor (Homo sapiens) (UniProt P14416); test: Dopamine D2 receptor (DRD2) small molecule antagonists, cell-based qHTS assay (AID 1963595; active = well fitted inhibition curve with a large enough effect in the signal ratio in the repeat runs, with a control signal flat; the % refers to the signal ratio; note: potency is the fitted concentration of half-maximal effect)
In short: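 Antagonist mode in DRD2-HEK293 cells: after compound addition with 0.1 mM Ro20-1724, cells received quinpirole (12 nM) and NKH477 (200 nM) for 30 min at room temperature; HTRF cAMP read after 1 h detection.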

[17] = p53 small molecule agonists, cell-based qHTS assay with human liver microsomes (AID 1963577)
In short: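 p53RE-bla reporter cells were pre-incubated 5 h at 37 C, then treated with compounds plus human liver microsomes (0.5 mg/mL final) and NADPH (0.5 mg/mL final) for 16 h at 37 C. Beta-lactamase activity was read by LiveBLAzer fluorescence after 2 h at room temperature.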

[18] = p53 small molecule agonists, cell-based qHTS assay with rat liver microsomes (AID 1963578)
In short: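 p53RE-bla cells were exposed to compounds together with rat liver microsomes (0.5 mg/mL final) and NADPH (0.5 mg/mL final) for 16 h at 37 C, then read by LiveBLAzer beta-lactamase fluorescence after 2 h at room temperature.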

[19] = p53 small molecule agonists, cell-based qHTS assay (AID 1963582; active = well fitted activation curve with a large enough effect in the signal ratio in the repeat runs, not every such curve was filed as active; the % refers to the signal ratio)
In short: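 Compounds are pin-transferred in DMSO onto p53RE-bla cells and incubated 16 h at 37 C. The B/G FRET beta-lactamase substrate is then applied for 2 h at RT and fluorescence recorded.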

[20] = target: 5-hydroxytryptamine receptor 2A (Homo sapiens) (UniProt P28223); test: 5-hydroxytryptamine receptor 2A (HTR2A) small molecule antagonists, cell-based qHTS assay (AID 1963586); note: nearly all actives have a fitted effect of over 45% in size; note: potency is the fitted concentration of half-maximal effect
In short: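 Antagonist-mode intracellular calcium assay: DOI (4 nM) added after 5 min compound pre-incubation at room temperature to dye-loaded HTR2A-CHO cells. Fluorescence followed for 3 min, sampled every second.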

Measured: Potency

Cn1cnc2c1c(=O)[nH]c(=O)n2C
not listed: [17] | [18] | [19] | [20]
inactive: all other assays above

CN(C)c1ccc(C(=C2C=CC(=[N+](C)C)C=C2)c2ccc(N(C)C)cc2)cc1
active: [1] 7.66 µM and 13.7 µM | [2] 6.08 µM | [5] 32.2 µM and 40.8 µM | [6] 22.8 µM and 36.3 µM | [7] 18.1 µM and 40.8 µM and 17.8 µM
inactive: [3] | [17] | [18] | [19]

Cc1ccc(C(=O)O)cc1
not listed: [12] | [14] | [18]
inactive: all other assays above

O=C1c2c(O)ccc(Nc3ccc(CCO)cc3)c2C(=O)c2c([N+](=O)[O-])ccc(O)c21
active: [2] 30.6 µM
not listed: [11] | [12] | [13] | [14] | [15] | [16] | [18]
inactive: all other assays above

O=C(O)CCC(=O)Nc1ccc(S(=O)(=O)Nc2nccs2)cc1
not listed: [14] | [16] | [18]
inactive: all other assays above

O=C(O)C(=O)Nc1cccc(-c2nn[nH]n2)c1
not listed: [6] | [11] | [15]
inactive: all other assays above

CN(C)CCC=C1c2ccccc2CCc2ccccc21
inactive: [1] | [2] | [3] | [4] | [17] | [18] | [5] | [6] | [11] | [15]
active: [13] 24.3 µM | [16] 27.3 µM

Oc1ccc(Cl)cc1Sc1cc(Cl)ccc1O
32.3 µM (active) and inactive: [5]
29.7 µM (active) and inactive: [20]
68.5 µM (active) and inactive: [13]
15.3 µM (active) and inactive: [2]
inactive: [3] | [4] | [17] | [18] | [10] | [14] | [15] | [16]
active: [1] 38.5 µM | [7] 18.2 µM and 17.8 µM

Cc1ccccc1C(=O)N1CC/C(=N\OS(=O)(=O)O)c2ccc(Cl)cc21
not listed: [8] | [9] | [16] | [17]
inactive: all other assays above
